Results taken from PubChem BioAssay (NCATS).
Records with an inconclusive call do not appear. A call without a number means that no potency is given here. Active and inactive are the calls of the source. Calls follow the shape of the dose curve; as a rule, active = well fitted curve in the direction sought with a large enough effect; inconclusive = small, poorly fitted or top-dose-only effect, or another doubt; inactive = no such curve, though single readings can be large; an effect the other way counts as inactive or inconclusive.

What was measured:
[1] = qHTS for Inhibitors of ATXN expression: Validation of Cytotoxic Assay (AID 588349); also: potency is read from the fitted curve at half-maximal effect
In short: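 Titrated compounds are added to cultured HEK293 cells, which are then held at 37 degrees C for 72 hr; loss of intracellular ATP, measured with CellTiter Glo, indicates toxicity.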

[2] = qHTS for Inhibitors of ATXN expression: Validation (AID 588378); also: nearly all actives have a fitted effect of over 75% in size; also: potency is read from the fitted curve at half-maximal effect
In short: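 Cells: HEK293-ATXN2-FFLuc, phenol-red free DMEM, 2 h attachment. Compound pin-transfer, 24 h, 37 degrees C, 5% CO2. CellTiter-Fluor 30 min, Ex405/Em525; Bright-Glo 5 min, luminescence 2 s exposure.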

[3] = molecular target: DNA dC->dU-editing enzyme APOBEC-3G (Homo sapiens) (UniProt Q9HC16); assay: qHTS for inhibitors of Vif-A3G interactions: Validation (AID 588379)
Sequence of DNA dC->dU-editing enzyme APOBEC-3G (Homo sapiens) (Q9HC16 whole entry, looked up): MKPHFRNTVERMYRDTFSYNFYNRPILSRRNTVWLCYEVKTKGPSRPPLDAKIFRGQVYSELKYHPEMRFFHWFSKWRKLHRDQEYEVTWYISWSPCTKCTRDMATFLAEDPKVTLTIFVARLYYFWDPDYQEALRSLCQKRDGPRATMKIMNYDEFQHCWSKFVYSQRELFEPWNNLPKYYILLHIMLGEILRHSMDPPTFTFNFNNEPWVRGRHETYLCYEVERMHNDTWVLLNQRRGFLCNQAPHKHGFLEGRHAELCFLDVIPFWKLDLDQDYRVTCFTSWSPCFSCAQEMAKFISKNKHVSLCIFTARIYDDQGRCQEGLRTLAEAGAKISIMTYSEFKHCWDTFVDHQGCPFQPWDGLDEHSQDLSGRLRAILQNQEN
In short: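 Yellow fluorescence (Ex 488, Em 500-530) of Vif-coexpressing HeLa A3G-eYFP cells, scanned by Acumen cytometer, reports blocked A3G degradation. Cells plated at 700/well overnight at 37 deg C before compound addition, then a further overnight compound incubation at 37 deg C.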

For COCC(=O)O[C@]1(CCN(C)CCCc2nc3ccccc3[nH]2)CCc2cc(F)ccc2[C@@H]1C(C)C, which Potency [1] is on record?
The Potency was 28.2 µM (active).

And the Potency [2]?
The Potency was 15.8 µM (active).

For NC1=NCC2c3ccccc3Cc3ccccc3N12 (centres undefined), which Potency [1] is on record?
Its Potency is “inactive”.

And the Potency [2]?
Its Potency is “inactive”.

What does the source list for Cc1cccc(C)c1NC(=O)C(C)N (centres undefined)?
Potency [1]: inactive; Potency [2]: inactive

Which results are given for CC(=O)Oc1cc(C(C)C)c(OCCN(C)C)cc1C?
Potency [1]: inactive; Potency [2]: inactive

For C#CCN(C)CCCOc1ccc(Cl)cc1Cl, which Potency [1] is on record?
The Potency was “inactive”.

And the Potency [2]?
The Potency was “inactive”.

For O=C(O)CN(CCOCCOCCN(CC(=O)O)CC(=O)O)CC(=O)O, which Potency [1] is on record?
The Potency was “inactive”.

What about the Potency [2] of the same compound?
Its Potency is “inactive”.

With CC[N+](C)(C)c1cccc(O)c1 as the compound, how does the Potency [1] read?
Its Potency is “inactive”.

What about the Potency [2] of the same compound?
Its Potency is “inactive”.

Which Potency [1] does the source give for CC(C)[N+](C)(CCOC(=O)C1c2ccccc2Oc2ccccc21)C(C)C here?
The Potency was “inactive”.

What about the Potency [2] of the same compound?
Its Potency is “inactive”.

What does the source list for COc1cc2c(cc1OC)-c1cc(=Nc3c(C)cc(C)cc3C)n(C)c(=O)n1CC2?
Potency [1]: inactive; Potency [2]: inactive

For CCc1c(C)[nH]c2c1C(=O)C(CN1CCOCC1)CC2 (centres undefined), which Potency [1] is on record?
Its Potency is “inactive”.

What about the Potency [2] of the same compound?
The Potency was “inactive”.

With O=C(O)CP(=O)(O)O as the compound, how does the Potency [1] read?
The Potency was “inactive”.

And the Potency [2]?
The Potency was “inactive”.

What does the source list for CO[C@@]1(NC(=O)CSCC#N)C(=O)N2C(C(=O)O)=C(CSc3nnnn3C)CS[C@@H]21?
Potency [1]: inactive; Potency [2]: inactive

With CN(C)[C@@H]1C(=O)C(C(N)=O)=C(O)[C@@]2(O)C(=O)C3=C(O)c4c(O)ccc(Cl)c4[C@@H](O)[C@H]3C[C@@H]12 as the compound, how does the Potency [1] read?
The Potency was “inactive”.

And the Potency [2]?
Its Potency is “inactive”.

Which Potency [1] does the source give for CC(C)NCC(O)c1cc(O)cc(O)c1 (centres undefined) here?
The Potency was “inactive”.

What about the Potency [2] of the same compound?
Its Potency is “inactive”.

For CCCN(CCC)C(=O)C(CCC(=O)O)NC(=O)c1ccccc1 (centres undefined), which Potency [1] is on record?
The Potency was “inactive”.

And the Potency [2]?
Its Potency is “inactive”.

With CN(C)CCN(Cc1cccs1)c1ccccn1 as the compound, how does the Potency [1] read?
Its Potency is “inactive”.

And the Potency [2]?
Its Potency is “inactive”.

For CCn1cc(C(=O)O)c(=O)c2cc3c(cc21)OCO3, which Potency [1] is on record?
The Potency was “inactive”.

What about the Potency [2] of the same compound?
The Potency was “inactive”.

Which results are given for NC(=O)c1ncn([C@@H]2O[C@H](CO)[C@@H](O)[C@H]2O)c1O?
Potency [1]: inactive; Potency [2]: inactive

For c1ccc2c(c1)CCCC2C1=NCCN1 (centres undefined), which Potency [1] is on record?
The Potency was “inactive”.

What about the Potency [2] of the same compound?
The Potency was “inactive”.

Which results are given for C(=C\c1ccccc1)/CN1CCN(C(c2ccccc2)c2ccccc2)CC1?
Potency [1]: inactive; Potency [2]: inactive

Which results are given for CC(=O)OC(C)C[N+](C)(C)C (centres undefined)?
Potency [1]: inactive; Potency [2]: inactive

For Cc1nc2ccccn2c(=O)c1CCN1CCC(C(=O)c2ccc(F)cc2)CC1, which Potency [1] is on record?
The Potency was “inactive”.

And the Potency [2]?
The Potency was “inactive”.

Which Potency [1] does the source give for C[C@]12CCC(=O)C=C1CC[C@@H]1[C@@H]2CC[C@@]2(C)[C@H]1CC[C@]2(O)C(=O)CO here?
Its Potency is “inactive”.

What about the Potency [2] of the same compound?
Its Potency is “inactive”.

For C[n+]1cc2c3c(ccc2c2ccc4cc5c(cc4c21)OCO5)OCO3, which Potency [1] is on record?
The Potency was 3.55 µM (active).

What about the Potency [2] of the same compound?
Its Potency is 6.31 µM (active).

For CCCC(C(=O)OCCN(CC)CC)(c1ccccc1)c1ccccc1, which Potency [1] is on record?
Its Potency is “inactive”.

And the Potency [2]?
Its Potency is “inactive”.

For CC(C)(C)c1ccc(C(=O)CCCN2CCC(OC(c3ccccc3)c3ccccc3)CC2)cc1, which Potency [1] is on record?
Its Potency is “inactive”.

What about the Potency [2] of the same compound?
Its Potency is “inactive”.

Which Potency [1] does the source give for CN(C)C(=O)Oc1ccc[n+](C)c1 here?
Its Potency is “inactive”.

What about the Potency [2] of the same compound?
Its Potency is “inactive”.

Which Potency [1] does the source give for CCN(Cc1ccncc1)C(=O)C(CO)c1ccccc1 (centres undefined) here?
Its Potency is “inactive”.

What about the Potency [2] of the same compound?
The Potency was “inactive”.

Which results are given for O=C1NCN(c2ccccc2)C12CCN(CCCC(c1ccc(F)cc1)c1ccc(F)cc1)CC2?
Potency [1]: inactive; Potency [2]: inactive

With Brc1c(NC2=NCCN2)ccc2nccnc12 as the compound, how does the Potency [1] read?
The Potency was “inactive”.

What about the Potency [2] of the same compound?
The Potency was “inactive”.

And the outcome [3]?
The outcome was “inactive”.

For Cc1ccc(=O)n(-c2ccccc2)c1, which Potency [1] is on record?
Its Potency is “inactive”.

What about the Potency [2] of the same compound?
Its Potency is “inactive”.

What about the outcome [3] of the same compound?
The outcome was “inactive”.

With C[C@@H](O)[C@H]1C(=O)N2C(C(=O)O)=C(SCCN=CN)C[C@H]12 as the compound, how does the Potency [1] read?
The Potency was “inactive”.

And the Potency [2]?
Its Potency is “inactive”.

Which Potency [1] does the source give for CCCCNc1ccc(C(=O)OCCN(C)C)cc1 here?
Its Potency is “inactive”.

And the Potency [2]?
The Potency was “inactive”.

Which Potency [1] does the source give for NS(=O)(=O)c1cc2c(cc1Cl)NC(C1CC3C=CC1C3)NS2(=O)=O (centres undefined) here?
The Potency was “inactive”.

What about the Potency [2] of the same compound?
Its Potency is “inactive”.

With CCN(CC)CCNC(=O)c1ccc(NC(C)=O)cc1 as the compound, how does the Potency [1] read?
The Potency was “inactive”.

What about the Potency [2] of the same compound?
The Potency was “inactive”.

What does the source list for NC(N)=NC(=O)Cc1c(Cl)cccc1Cl?
Potency [1]: inactive; Potency [2]: inactive; outcome [3]: inactive

For COc1ccc([C@@H]2Sc3ccccc3N(CCN(C)C)C(=O)[C@@H]2OC(C)=O)cc1, which Potency [1] is on record?
Its Potency is “inactive”.

What about the Potency [2] of the same compound?
Its Potency is “inactive”.

And the outcome [3]?
Its outcome is “inactive”.

With CN1C[C@H](C(=O)N[C@]2(C)O[C@@]3(O)[C@@H]4CCCN4C(=O)[C@H](Cc4ccccc4)N3C2=O)C[C@@H]2c3cccc4[nH]cc(c34)C[C@H]21 as the compound, how does the Potency [1] read?
Its Potency is “inactive”.

And the Potency [2]?
Its Potency is “inactive”.

For CCOC(=O)c1cnc2c(cnn2CC)c1NN=C(C)C, which Potency [1] is on record?
The Potency was “inactive”.

And the Potency [2]?
Its Potency is “inactive”.

And the outcome [3]?
Its outcome is “inactive”.

With CN(C(=O)CCCOc1ccc2[nH]c(=O)ccc2c1)C1CCCCC1 as the compound, how does the Potency [1] read?
Its Potency is “inactive”.

What about the Potency [2] of the same compound?
The Potency was “inactive”.

And the outcome [3]?
The outcome was “inactive”.

For NC(=O)c1cn(Cc2c(F)cccc2F)nn1, which Potency [1] is on record?
The Potency was “inactive”.

What about the Potency [2] of the same compound?
Its Potency is “inactive”.

For N[C@@H](COP(=O)(O)O)C(=O)O, which Potency [1] is on record?
Its Potency is “inactive”.

And the Potency [2]?
Its Potency is “inactive”.

What about the outcome [3] of the same compound?
The outcome was “inactive”.

Which Potency [1] does the source give for CCCCNc1c(C(=O)OCC)c(C)nc2c1cnn2CC here?
The Potency was “inactive”.

What about the Potency [2] of the same compound?
The Potency was “inactive”.

And the outcome [3]?
The outcome was “inactive”.
